Values joined by “and” are separate entries in the source; they are usually repeats but may differ in a detail not shown here. Equal values may be shown once. The whole screen tested about 5,500 compounds, of which about 2,000 (36%) were called active. Not shown: some 18% with an inconclusive outcome. No stated cut-off is given here; in the data, active means normalized growth mostly below about 0.91 (no sharp cut-off); inconclusive means no clear call, values can overlap the other calls; inactive means mostly above about 0.92. The list shows a part of the results.
Assay: chemical genetic growth profiling, strain panel (AID 1159580);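 further: tested at 20 µM; growth read once vehicle control cultures reached saturation at 30 °C; 1 = growth at the plate median or of vehicle wells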
Details: S. cerevisiae deletion strains, growth OD

Measured: normalized growth

C=C[C@@H](C1=CC(=O)C(OC)=C(OC)C1=O)c1ccccc1
active: locus YAL021C, strain ccr4, stronger effect = lower value 0.899 | locus YAL026C, strain drs2, stronger effect = lower value 0.405 | locus YAL030W, strain snc1, stronger effect = lower value 0.825 | locus YBL061C, strain skt5, stronger effect = lower value 0.859 | locus YBR009C, strain hhf1, stronger effect = lower value 0.273 | locus YBR021W, strain FUR4, stronger effect = lower value 0.516 | locus YBR023C, strain chs3, stronger effect = lower value 0.816 | locus YBR231C, strain swc5, stronger effect = lower value 0.742 | locus YBR279W, strain paf1, stronger effect = lower value 0.703 | locus YCL011C, strain gbp2, stronger effect = lower value 0.307 | locus YCL016C, strain dcc1, stronger effect = lower value 0.581 | locus YCL069W, strain vba3, stronger effect = lower value 0.45 | locus YCR088W, strain abp1, stronger effect = lower value 0.911 | locus YDL035C, strain GPR1, stronger effect = lower value 0.277 | locus YDL192W, strain arf1, stronger effect = lower value 0.266 | locus YDR137W, strain rgp1, stronger effect = lower value 0.694 | locus YDR150W, strain NUM1, stronger effect = lower value 0.61 | locus YDR162C, strain NBP2, stronger effect = lower value 0.0631 | locus YDR297W, strain sur2, stronger effect = lower value 0.802 | locus YDR318W, strain mcm21, stronger effect = lower value 0.181 | locus YDR334W, strain swr1, stronger effect = lower value 0.472 | locus YDR388W, stronger effect = lower value 0.827 | locus YDR392W, strain spt3, stronger effect = lower value 0.146 | locus YDR502C, strain sam2, stronger effect = lower value 0.665 | locus YEL003W, strain gim4, stronger effect = lower value 0.553 | locus YEL061C, strain CIN8 (second series), stronger effect = lower value 0.642 | locus YER015W, strain faa2, stronger effect = lower value 0.588 | locus YER155C, strain BEM2 (second series), stronger effect = lower value 0.413 | locus YER167W, strain BCK2, stronger effect = lower value 0.252 | locus YFR010W, strain ubp6, stronger effect = lower value 0.869 | locus YGL086W, strain mad1, stronger effect = lower value 0.142 | locus YGL173C, strain kem1, stronger effect = lower value 0.632 | locus YGL227W, strain vid30, stronger effect = lower value 0.473 | locus YGL240W, strain doc1, stronger effect = lower value 0.723 | locus YGL248W, strain PDE1, stronger effect = lower value 0.125 | locus YGL253W, strain hxk2, stronger effect = lower value 0.838 | locus YGR078C, strain PAC10, stronger effect = lower value 0.0851 | locus YGR135W, strain pre9, stronger effect = lower value 0.306 | locus YGR252W, strain gcn5, stronger effect = lower value 0.369 | locus YHR013C, strain ard1, stronger effect = lower value 0.507 | locus YHR027C, strain rpn1, stronger effect = lower value 0.775 | locus YHR030C, strain SLT2, stronger effect = lower value 0.0586 and 0.753 | locus YHR094C, strain hxt1, stronger effect = lower value 0.782 | locus YHR129C, strain ARP1, stronger effect = lower value 0.212 | locus YHR142W, strain chs7, stronger effect = lower value 0.603 | locus YHR200W, strain rpn10, stronger effect = lower value 0.788 | locus YIL066C, strain RNR3, stronger effect = lower value 0.148 | locus YIL073C, strain SPO22, stronger effect = lower value 0.341 | locus YIL125W, strain kgd1, stronger effect = lower value 0.919 | locus YJL092W, strain hpr5, stronger effect = lower value 0.883 | locus YJL095W, strain BCK1 (second series), stronger effect = lower value 0.468 | locus YJL115W, strain asf1, stronger effect = lower value 0.82 | locus YJL164C, strain tpk1, stronger effect = lower value 0.376 | locus YJL166W, strain qcr8, stronger effect = lower value 0.245 | locus YJL168C, strain set2, stronger effect = lower value 0.881 | locus YJR066W, strain TOR1, stronger effect = lower value 0.716
inactive: locus YBR171W, strain sec66, stronger effect = lower value 0.996 | locus YBR229C, strain ROT2, stronger effect = lower value 0.989 | locus YCL029C, strain bik1, stronger effect = lower value 0.968 | locus YDL005C, strain med2, stronger effect = lower value 1 | locus YDL040C, strain nat1, stronger effect = lower value 1.01 | locus YDL074C, strain BRE1, stronger effect = lower value 0.962 | locus YDL101C, strain DUN1, stronger effect = lower value 0.97 | locus YDL185W, strain tfp1, stronger effect = lower value 0.945 | locus YDR001C, strain nth1, stronger effect = lower value 0.997 | locus YDR069C, strain doa4, stronger effect = lower value 0.995 | locus YDR101C, strain arx1, stronger effect = lower value 0.998 | locus YDR159W, strain sac3, stronger effect = lower value 1.02 | locus YDR195W, strain ref2 1.09 | locus YDR335W, strain msn5, stronger effect = lower value 0.977 | locus YEL037C, strain rad23, stronger effect = lower value 0.952 | locus YER016W, strain bim1, stronger effect = lower value 0.999 | locus YER110C, stronger effect = lower value 0.97 | locus YER111C, strain swi4, stronger effect = lower value 0.994 | locus YER155C, strain BEM2, stronger effect = lower value 0.985 | locus YGL078C, strain dbp3, stronger effect = lower value 0.966 | locus YGL167C, strain pmr1, stronger effect = lower value 0.972 | locus YHR079C, strain IRE1 (second series), stronger effect = lower value 0.96 | locus YHR079C, strain IRE1, stronger effect = lower value 0.888 | locus YIR030C, strain dcg1, stronger effect = lower value 0.967 | locus YJL129C, strain trk1, stronger effect = lower value 0.978 | locus YJL134W, strain LCB3, stronger effect = lower value 0.986 | locus YJL154C, strain vps35, stronger effect = lower value 1.01 | locus YJL187C, strain SWE1 (second series), stronger effect = lower value 0.977
0.892 (inactive) and 0.782 (active): locus YJL095W, strain BCK1, stronger effect = lower value
